Screening results deposited in PubChem by National Center for Advancing Translational Sciences (NCATS).
USP2a inh = blocks human ubiquitin-specific protease USP2a; USP2 core, Ub-CHOP2 coupled fluorogenic reporter, 485/531; 330,000 tested, 0.01% active; O75604; Potency, µM (titrated, usually from 38.3 µM), for inactives: top-dose activity change, negative = inhibition, most hits filed as inhibitors;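 further: potency means the concentration at half of the fitted maximal effect; plate controls were DMSO wells for no effect and full inhibition by NEM control for full effect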
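USP2 core (10nM final) preincubated 30min RT with compound in 20mM Tris-HCl pH 8.0, 2mM CaCl2, 2mM beta-mercaptoethanol, 0.05% CHAPS; 25nM Ub-CHOP2 plus 25nM reporter substrate added, fluorescence (Ex485/Em531) read after 60min.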
Eya2 phos inh = inhibitors of human Eya2 phosphatase activity; 330,000 tested, 0.006% active; recombinant Eya2, OMFP fluorescence dephosphorylation (OMFP is methylfluorescein phosphate); O00167; AID 488837; Potency, µM (series often up to 76.9 µM), for inactives: at the highest dose activity, negative = inhibition, hits mostly inhibitors; further: potency means the concentration at half of the fitted maximal effect
Target sequence (O00167 whole entry, looked up): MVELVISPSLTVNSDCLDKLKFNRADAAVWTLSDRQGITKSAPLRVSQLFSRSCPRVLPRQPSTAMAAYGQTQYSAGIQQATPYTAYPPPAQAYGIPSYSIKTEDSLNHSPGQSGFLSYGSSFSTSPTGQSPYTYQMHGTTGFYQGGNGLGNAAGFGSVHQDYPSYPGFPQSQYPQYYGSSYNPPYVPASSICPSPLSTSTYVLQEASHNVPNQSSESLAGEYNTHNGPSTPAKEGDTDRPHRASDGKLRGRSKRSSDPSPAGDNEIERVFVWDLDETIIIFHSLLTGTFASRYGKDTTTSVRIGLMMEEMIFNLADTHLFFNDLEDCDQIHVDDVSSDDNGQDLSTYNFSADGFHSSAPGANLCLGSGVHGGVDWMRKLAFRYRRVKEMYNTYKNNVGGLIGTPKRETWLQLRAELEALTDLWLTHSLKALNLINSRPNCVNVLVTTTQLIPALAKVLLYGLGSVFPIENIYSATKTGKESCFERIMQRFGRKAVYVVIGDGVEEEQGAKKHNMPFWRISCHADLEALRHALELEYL
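Eya2 (0.2 uM) preincubated 10 min at ambient with compound, then OMFP substrate added at 50 uM; 10 min reaction in 50 mM HEPES pH 7.5, 50 mM NaCl, 5 uM MgCl2, 0.05% BSA, 1 mM DTT. Fluorescence read at Ex 485/Em 525 nm.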
PI4K2A block = blocks human PI4K2A kinase activity. 420,000 tested, 0.13% active. Q9BTU6. activity change, negative = inhibition, % at 76.9 µM. purified PI4K2A, ADP-Glo luminescence, 1 h; active compounds read low; in the data active means activity change below about -50%; inconclusive means mostly about -30% to -49%;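 further: -100% = wells without enzyme as full effect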
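Compounds are screened against recombinant PI4K2A using PI as substrate and ATP, the latter dispensed at 300 microM. Reactions run one hour at ambient temperature before ADP-Glo detection; full inhibition defined by wells lacking enzyme.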
GALK inhibitor = blocks human galactokinase activity; Purified GALK, Kinase-Glo residual ATP luminescence; Potency, µM (doses to about 57.5 µM), for the others: at the top dose activity change, negative = inhibition, hits mostly inhibitors; 270,000 tested, 0.007% active; AID 1868; further: potency means the concentration at half of the fitted maximal effect
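Quantitative HTS: GALK 5 nM, ATP 35 uM, galactose 100 uM, 1 h room temperature, then luciferase-based ATP detection.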
FBPA coupling cs = coupling enzyme interference in Giardia aldolase counter-screen; coupling enzyme system counterscreen, AmpLite Red fluorescence; 290,000 tested, 0.67% active; activity change, negative = inhibition, % at 58.2 µM, hits read low; in the data active means activity change below about -30%
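Compounds tested against the coupling enzymes alone at 57.5 uM final; readout was AmpLite Red fluorescence (525/598 nm) after 20 min at RT.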
USP1-UAF1 inh = blocks the human USP1/UAF1 deubiquitinase complex | AID 743255 | 390,000 tested, 0.23% active | Potency, µM (titrated, usually from 57.1 µM), for inactives: top-dose activity change, negative = inhibition, actives largely listed as inhibitors | O94782 | recombinant USP1/UAF1, Ub-Rhodamine cleavage fluorescence; further: potency means the concentration at half of the fitted maximal effect; nearly all actives have a fitted effect of over 60% in size
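High-throughput fluorogenic screen: 1nM USP1/UAF1 complex, Ub-Rho substrate 150nM final, 50mM HEPES pH 7.8 with 0.5mM EDTA, 0.1 mg/ml BSA, 1mM TCEP and 0.01% Tween-20.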
The depositor's hits bear a star; ? = inconclusive; . = not tested or not shown; [ ] = another dose, or the depositor's remark. Most compounds without a hit are left out; they make up all but 0.71% or so of the library. Unless noted, the call rests on the fitted dose curve; in most records, active means well fitted curve in the direction sought with a large enough effect; inconclusive means small, poorly fitted or top-dose-only effect, or another doubt; inactive means no such curve, though single readings can be large; an effect the other way counts as inactive or inconclusive. Unless noted, on the % scale 0 is the no-effect control and ±100 the full control effect.

SMILES | USP2a inh | Eya2 phos inh | PI4K2A block | GALK inhibitor | FBPA coupling cs | USP1-UAF1 inh
Cc1ccccc1C1=C/C(=C(\SS/C(C(=O)c2ccc(OCC(=O)O)c(Cl)c2Cl)=C2\C=C(c3ccccc3C)SS2)C(=O)c2ccc(OCC(=O)O)c(Cl)c2Cl)SS1 | . | . | -11.1 | . | . | 31.6µM*
COc1ccc(C(=O)c2ccc(OC)c(OC)c2)cc1OC | -1.5% | -5.8% | -1.2 | -2.2% | -1.3 | -17.1%
CN1CCN(C(=O)c2sc(=S)n(-c3ccccc3)c2N)CC1 | 0.0% | 8.2% | -21.1 | 2.8% | -48.1* | -7.6%
CN(C)S(=O)(=O)c1ccc(C(=O)Nc2c(C(=O)Nc3ccc(F)cc3)oc3ccccc23)cc1 | . | . | -0.1 | . | . | -13.3%
C=CCn1c(O)c(CN2CCCCC2)c(C)c(C#N)c1=O | 4.4% | -25.7% | -10.1 | 3.1% | -32.6* | ?
CC(=O)OCCCNc1cc(Sc2nc3ccccc3s2)c2nonc2c1[N+](=O)[O-] | -0.1% | -12.5% | -10.4 | -3.1% | -35.2* | -17.9%
Cc1ccc(/C=C/c2nc3ccccc3c(=O)[nH]2)cc1 | 1.0% | -1.6% | -6.5 | -1.2% | 0.7 | -9.3%
NC1(c2ccc(-c3nc4ccn5c(=O)[nH]nc5c4cc3-c3ccccc3)cc2)CCC1 | . | . | -8.1 | . | . | .
COc1cc(-c2nnc(SCC(=O)Nc3ccc4c(c3)OCCO4)o2)cc(OC)c1OC | -0.2% | -3.1% | -55.5* | 0.5% | -2.5 | -18.6%
Cc1ccc(C2CC(=O)N3CN(Cc4ccco4)CSC3=C2C#N)cc1 (centres undefined) | 0.1% | -1.2% | 1.7 | 4.5% | -20.9 | -26.3%
CC12CCC(/C(=N/O)C1=O)C2(C)C (centres undefined) | . | . | . | . | 1.8 | .
CCN(CC(=O)NCc1ccc(F)cc1)C(=O)/C=C/c1ccco1 | 0.3% | -8.1% | 7.1 | 0.7% | -39.6* | -14.0%
COc1cccc([C@@H]2Oc3ccc(Br)cc3C[C@H]2OC(=O)N[C@H](C)C2CCCCC2)c1 | . | . | . | . | 1.4 | .
O=C(O)c1ccc2nc(-c3ccccc3)sc2c1 | 0.0% | -1.9% | -52.2* | 0.4% | 10.9 | -1.6%
O=c1n(-c2ccccc2)c(=O)n2n1CC[C@H]1/C(=N\OC[C@@H](O)COCc3ccco3)[C@H]3O[C@@H]3[C@@H](O)[C@@H]12 | . | . | . | . | -0.2 | .
CC(=O)NC1=C(NC2CCS(=O)(=O)C2)C(=O)c2ccccc2C1=O (centres undefined) | 0.6% | 1.7% | -6.1 | -0.8% | -50.8* | ?
Cc1ccc(S(=O)(=O)n2c3ccccc3c3nnc(C(=O)c4ccccc4)nc32)cc1 | . | . | . | . | -1.3 | .
C=CCC1(c2ccccc2)Oc2ccc(C)cc2-c2nc3cc(Cl)c(Cl)cc3nc21 (centres undefined) | . | . | . | . | 0.8 | .
Cc1ccc(/C=C/c2nc3ccccc3[nH]2)cc1 | . | . | -66.5* | . | . | -32.7%
COc1cc2c(cc1O)CC[n+]1cc3c(OC)c(OC)ccc3cc1-2 | -3.7% | -6.7% | 4.3 | . | -8.9 | -28.5%
COc1ccc(-c2cc3nc(C)cc(N)n3n2)cc1 | 2.4% | -5.1% | -87.6* | 18.2% | -3.0 | -20.0%
CC1(C)N([O-])c2cc([N+](=O)[O-])ccc2[N+]1=O | -0.8% | -1.3% | ? | 1.5% | -63.1* | 25.1µM*
C/C(=N/Nc1ccc(C(=O)O)cc1)c1ccc(O)c(O)c1O | 7.1% | -4.4% | -7.0 | -0.6% | -34.3* | -13.7%
COc1ccc(N2C(=O)[C@@H]3[C@H](C2=O)[C@H]2c4ccccc4C=CN2[C@@H]3C(=O)Nc2ccccc2)cc1 | 6.6% | 6.7% | -21.6 | -1.5% | -27.0 | ?
COc1ccc(-c2cc3nc(C)cc(-c4ccc(OC)cc4)n3n2)cc1 | -1.8% | -9.4% | -1.4 | 5.7% | -3.4 | -25.1%
COc1cc(SSc2cc(OC)cc([N+](=O)[O-])c2N)c(N)c([N+](=O)[O-])c1 | -2.9% | 8.1% | -12.6 | 8.4% | -30.2* | -24.6%
N#C/C(=C\c1ccc(N2CCOCC2)o1)c1ccccc1 | -0.7% | -15.5% | -5.4 | 4.7% | -44.1* | ?
O=S(=O)(O)c1cc(O)c2cc(Nc3ccccc3)ccc2c1 | . | . | -19.5 | . | . | ?
O=C(Nc1cccc(O)c1)c1cc(-c2ccc3c(c2)OCO3)on1 | 0.4% | 0.8% | -71.6* | 13.8% | -1.7 | -24.4%
